Measurements: PubChem BioAssay (Tox21)
Records with an inconclusive call do not appear. Activity calls are given as the source filed them. Unless noted, calls follow the shape of the dose curve; as a rule, active = well fitted curve in the direction sought with a large enough effect in the repeat runs; inconclusive = weak or mixed curves; inactive = no such curve, though single readings can be large; an effect the other way counts as inactive or inconclusive.

Legend:
[1] = qHTS assay to identify small molecule HDAC inhibitors - cell viability counter screen (AID 1259365); also: series mostly up to about 92 µM; nearly all actives have a fitted effect of over 50% in size
Method in brief: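 Luminescence from CellTiter-Glo, developed 30min at room temperature, reports viability of wild-type HCT-116 cells treated 2hr with compounds at 37 C and 5% CO2 after overnight plating.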

[2] = qHTS assay to identify small molecule agonists of the sonic hedgehog signaling (Shh) pathway - cell viability counter screen (AID 1259366); also: nearly all actives have a fitted effect of over 50% in size
Method in brief: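 Cytotoxicity counter screen run in the same wells as the Shh reporter assay. NIH/3T3 cells carrying a Gli1 response element–driven luciferase were treated with DMSO-dissolved compounds for 24hr, and live-cell protease activity was measured with CellTiter-Fluor.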

[3] = qHTS assay to identify small molecule antagonists of the sonic hedgehog signaling (Shh) pathway - cell viability counter screen (AID 1259367); also: nearly all actives have a fitted effect of over 55% in size
Method in brief: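 Tox21 library chemicals were tested on a Gli1-Luc NIH/3T3 clone (2,000 cells/well) stimulated by conditioned medium; viability was quantified as fluorescence from CellTiter-Fluor reagent added at 23 hr.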

[4] = qHTS assay to identify small molecule agonists of the sonic hedgehog signaling (Shh) pathway (AID 1259368; calls by dose curve;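 also: NIH/3T3-derived 3T3Gli1-Luc cells carrying a stable Gli1-driven firefly luciferase reporter; series mostly up to about 92 µM; nearly all actives have a fitted effect of over 15% in size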)
Method in brief: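 Following a 24 hr incubation with DMSO-dissolved compounds at 37 C, 5% CO2, Gli1-Luc NIH/3T3-derived cells received luciferase reagent for 30 min at room temperature prior to luminescence measurement.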

[5] = qHTS assay to identify small molecule antagonists of the sonic hedgehog signaling (Shh) pathway (AID 1259369; calls by dose curve; also: nearly all actives have a fitted effect of over 45% in size)
Method in brief: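 Read-out is luminescence from a firefly luciferase gene controlled by the Gli1 response element, in 3T3Gli1-Luc cells pre-incubated 4hr then exposed to compounds and conditioned medium for 24hr.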

[6] = qHTS assay to identify small molecule agonists of the androgen receptor (AR) signaling pathway in the presence of an antagonist - cell viability counter screen (AID 1259379);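 also: MDA-kb2 human breast cancer cells carrying an MMTV luciferase reporter; series mostly up to about 92 µM; nearly all actives have a fitted effect of over 25% in size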
Method in brief: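 Each compound was tested at 15 concentrations on MDA-kb2 cells in the presence of 3.0uM nilutamide. Viability was measured by CellTiter-Fluor fluorescence after a 16 hr incubation at 37C in a CO2-free atmosphere.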

[7] = qHTS assay to identify small molecule agonists of the estrogen receptor beta (ER-beta) signaling pathway - cell viability counter screen (AID 1259380); also: nearly all actives have a fitted effect of over 30% in size
Method in brief: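 Compounds dissolved in DMSO were pin-transferred onto ER-beta-UAS-bla HEK293T cells that had settled 6 hr, and exposure ran 16 hr at 37C. Following the reporter read, CellTiter-Glo luminescence after 30 min at room temperature indicated cytotoxicity.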

[8] = qHTS assay to identify small molecule antagonists of the estrogen receptor beta (ER-beta) signaling pathway - cell viability counter screen (AID 1259382); also: series mostly up to about 92 µM; nearly all actives have a fitted effect of over 55% in size
Method in brief: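 CellTiter-Glo ATP luminescence measured after the LiveBLAzer read in the same wells; ER-beta-UAS-bla HEK293T cells, 16 hr compound treatment with 1nM 17-beta-estradiol agonist at 37C, 5% CO2.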

[9] = qHTS assay to identify small molecule agonists or antagonists of the thyroid stimulating hormone receptor (TSHR) signaling pathway - wild type cell line counter screen (AID 1259384; calls by dose curve)
Method in brief: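 Wild-type Hek293 cells, 800/well, 18 h at 37C, then compound with Ro20-1724 for 30 min RT. cAMP by HTRF (cAMP-d2/anti-cAMP cryptate), 1 h RT, fluorescence read. 15 concentrations, triplicates.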

[10] = biological target: Thyrotropin receptor (Homo sapiens) (UniProt P16473); test: qHTS assay to identify small molecule antagonists of the thyroid stimulating hormone receptor (TSHR) signaling pathway (AID 1259385; calls by dose curve; also: nearly all actives have a fitted effect of over 20% in size)
Method in brief: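 TSHR-HEK293 cells (800/well) plated 18 h, then compounds with Ro20-1724 and TSH at 1.5 ng/mL final, 30 min at room temperature. cAMP quantified by HTRF (cAMP-d2/anti-cAMP-cryptate, 1 h); 15 concentrations in triplicate.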

[11] = qHTS assay to identify small molecule agonists of the estrogen receptor alpha (ER-alpha) signaling pathway in the presence of an antagonist - cell viability counter screen (AID 1259386);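 also: series mostly up to about 92 µM; cells exposed to compounds for 22 h at 37 °C before the viability read; nearly all actives have a fitted effect of over 30% in size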
Method in brief: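 Using estrogen-depleted VM7Luc4E2 cells, the 15-concentration compound series was applied together with 10.0nM ICI-182,780 and incubated 22hr at 37C/5% CO2. Cell viability was then scored by CellTiter-Fluor.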

[12] = biological target: Progesterone receptor (Homo sapiens) (UniProt P06401); test: qHTS assay to identify small molecule agonists of the progesterone receptor (PR) signaling pathway (AID 1346784; calls by dose curve; also: nearly all actives have a fitted effect of over 30% in size)
Method in brief: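 Beta-lactamase reporter read-out: after 16 hr compound treatment at 37C and a further 2 hr at room temperature with LiveBLAzer B/G FRET substrate, fluorescence was measured in PR-UAS-bla HEK 293T cells grown in 2% charcoal-stripped serum.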

[13] = qHTS assay to identify small molecule antagonists of the progesterone receptor (PR) signaling pathway - cell viability counter screen (AID 1346798);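 also: HEK293T PR-UAS-bla cells stimulated with the agonist R5020; series mostly up to about 92 µM; nearly all actives have a fitted effect of over 50% in size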
Method in brief: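 HEK293T PR-UAS-bla, 2% charcoal-stripped FBS; 4 hr pre-plate; cpd + R5020, 16 h 37C; LiveBLAzer read first; then CellTiter-Glo 30 min RT, luminescence.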

[14] = qHTS assay to identify small molecule agonists of the progesterone receptor (PR) signaling pathway - cell viability counter screen (AID 1346799; calls by dose curve; also: nearly all actives have a fitted effect of over 45% in size)
Method in brief: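 Luminescence from CellTiter-Glo, added after the beta-lactamase FRET read in the same wells, gave cytotoxicity in PR-UAS-bla HEK293T cells treated with compounds for 16 hr at 37C.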

[15] = qHTS assay to identify small molecule antagonists of the TGF-beta/Smad signaling pathway - cell viability counter screen (AID 1346824); also: nearly all actives have a fitted effect of over 50% in size
Method in brief: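 SBE-bla HEK 293T cells, incubated overnight, then compound plus 0.25 ng/mL TGF-beta1 (stock added) for 5 hr at 37 C. Viability was read in the same wells by CellTiter-Glo luminescence after 30 min at room temperature.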

[16] = biological target: Estrogen receptor (Homo sapiens) (UniProt P03372); test: qHTS assay to identify small molecule agonists of the estrogen receptor alpha (ER-alpha) signaling pathway in the presence of an antagonist (AID 1259383; calls by dose curve; also: top concentration of the series differs between compounds; nearly all actives have a fitted effect of over 15% in size)
Method in brief: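 Luminescent ERE-luciferase reporter, VM7Luc4E2 cells (endogenous ER-alpha); 10.0nM ICI-182,780 final; 15-point compound titration; 22hr at 37C; ONE-Glo, 30min RT.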

[17] = biological target: Progesterone receptor (Homo sapiens) (UniProt P06401); test: qHTS assay to identify small molecule antagonists of the progesterone receptor (PR) signaling pathway (AID 1346795; active = well fitted inhibition curve with a large enough effect in the signal ratio in the repeat runs, not every such curve was filed as active; the % refers to the signal ratio)
Method in brief: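 Read-out is fluorescence from the LiveBLAzer B/G FRET substrate, cleaved by a UAS-controlled beta-lactamase in PR-UAS-bla HEK293T cells after 16 hr exposure to compound plus 1 nM promegestone (final), followed by 2 hr at room temperature.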

[18] = biological target: Estrogen receptor beta (Homo sapiens) (UniProt Q92731); test: qHTS assay to identify small molecule agonists of the estrogen receptor beta (ER-beta) signaling pathway (AID 1259377; active = well fitted activation curve with a large enough effect in the signal ratio in the repeat runs, not every such curve was filed as active; the % refers to the signal ratio)
Method in brief: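 HEK293T ER-beta-UAS-bla; 2% charcoal-stripped FBS; cells pre-incubated 6 hr, compound 16 hr, 37C/5% CO2; LiveBLAzer B/G FRET substrate 2 h RT; fluorescence intensity read.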

[19] = biological target: Estrogen receptor beta (Homo sapiens) (UniProt Q92731); test: qHTS assay to identify small molecule antagonists of the estrogen receptor beta (ER-beta) signaling pathway (AID 1259378; active = well fitted inhibition curve with a large enough effect in the signal ratio in the repeat runs, not every such curve was filed as active; the % refers to the signal ratio)
Method in brief: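 ER-beta-UAS-bla HEK293T cells in 2% charcoal-stripped FBS medium treated with compound plus 1nM final 17-beta-estradiol for 16 hr at 37C. Beta-lactamase reporter read by FRET substrate fluorescence after 2 hours at room temperature.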

[20] = biological target: Androgen receptor (Homo sapiens) (UniProt P10275); test: qHTS assay to identify small molecule agonists of the androgen receptor (AR) signaling pathway in the presence of an antagonist (AID 1259381; calls by dose curve; also: nearly all actives have a fitted effect of over 15% in size)
Method in brief: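 Plated MDA-kb2 cells (3,000/well) were pre-incubated 5hr, given nilutamide (3.0uM final) or buffer, then dosed with compounds in DMSO at 15 concentrations. Luciferase activity was quantified by luminescence after 16hr at 37C.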
% is scaled to controls: 0 for no effect and ±100 for the full control effect.

Progesterone receptor (Homo sapiens), sequence (P06401 whole entry, looked up): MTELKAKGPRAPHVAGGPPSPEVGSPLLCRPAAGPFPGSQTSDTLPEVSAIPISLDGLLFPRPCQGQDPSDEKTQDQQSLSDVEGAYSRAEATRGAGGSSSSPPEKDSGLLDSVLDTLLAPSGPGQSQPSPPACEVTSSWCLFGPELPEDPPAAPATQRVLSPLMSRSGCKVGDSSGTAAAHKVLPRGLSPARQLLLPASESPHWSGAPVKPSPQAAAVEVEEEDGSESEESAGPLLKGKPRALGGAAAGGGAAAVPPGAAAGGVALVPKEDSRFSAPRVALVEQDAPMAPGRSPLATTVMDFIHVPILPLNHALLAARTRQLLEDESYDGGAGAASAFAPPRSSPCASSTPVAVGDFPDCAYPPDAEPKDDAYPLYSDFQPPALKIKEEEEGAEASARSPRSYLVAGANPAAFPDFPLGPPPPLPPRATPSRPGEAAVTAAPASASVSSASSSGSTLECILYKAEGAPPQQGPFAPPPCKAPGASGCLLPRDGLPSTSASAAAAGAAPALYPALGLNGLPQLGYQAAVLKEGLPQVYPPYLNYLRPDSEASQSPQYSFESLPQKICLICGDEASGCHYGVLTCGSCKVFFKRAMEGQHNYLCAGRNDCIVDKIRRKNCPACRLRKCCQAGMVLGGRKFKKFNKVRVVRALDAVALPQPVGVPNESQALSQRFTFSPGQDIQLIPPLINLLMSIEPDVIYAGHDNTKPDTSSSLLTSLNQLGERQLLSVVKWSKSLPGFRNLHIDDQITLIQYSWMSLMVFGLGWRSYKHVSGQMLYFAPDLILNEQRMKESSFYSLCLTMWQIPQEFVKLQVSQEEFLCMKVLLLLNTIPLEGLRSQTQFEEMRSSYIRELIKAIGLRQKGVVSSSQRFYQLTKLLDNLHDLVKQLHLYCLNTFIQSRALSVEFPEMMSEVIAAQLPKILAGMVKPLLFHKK
Thyrotropin receptor (Homo sapiens), sequence (P16473 whole entry, looked up): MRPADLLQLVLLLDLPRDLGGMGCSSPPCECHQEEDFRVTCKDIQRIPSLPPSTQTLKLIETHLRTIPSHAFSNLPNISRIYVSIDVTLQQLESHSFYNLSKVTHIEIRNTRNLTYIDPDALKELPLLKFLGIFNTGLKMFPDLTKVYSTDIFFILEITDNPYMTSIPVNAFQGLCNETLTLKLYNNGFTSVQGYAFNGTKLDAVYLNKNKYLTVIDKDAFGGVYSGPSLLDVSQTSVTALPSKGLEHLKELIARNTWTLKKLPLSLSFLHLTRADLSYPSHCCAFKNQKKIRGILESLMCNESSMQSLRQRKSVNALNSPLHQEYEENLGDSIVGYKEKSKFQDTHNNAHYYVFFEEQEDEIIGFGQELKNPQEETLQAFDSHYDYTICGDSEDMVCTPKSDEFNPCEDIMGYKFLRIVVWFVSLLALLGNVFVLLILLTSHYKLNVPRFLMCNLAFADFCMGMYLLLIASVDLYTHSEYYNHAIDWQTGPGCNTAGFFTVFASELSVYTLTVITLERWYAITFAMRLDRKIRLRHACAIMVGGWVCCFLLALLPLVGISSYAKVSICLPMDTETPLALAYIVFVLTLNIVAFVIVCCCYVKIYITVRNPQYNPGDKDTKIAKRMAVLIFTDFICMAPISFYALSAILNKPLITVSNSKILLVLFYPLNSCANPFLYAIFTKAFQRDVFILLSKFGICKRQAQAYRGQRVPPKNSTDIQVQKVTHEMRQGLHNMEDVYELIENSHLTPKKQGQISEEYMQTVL
Estrogen receptor (Homo sapiens), sequence (P03372 whole entry, looked up): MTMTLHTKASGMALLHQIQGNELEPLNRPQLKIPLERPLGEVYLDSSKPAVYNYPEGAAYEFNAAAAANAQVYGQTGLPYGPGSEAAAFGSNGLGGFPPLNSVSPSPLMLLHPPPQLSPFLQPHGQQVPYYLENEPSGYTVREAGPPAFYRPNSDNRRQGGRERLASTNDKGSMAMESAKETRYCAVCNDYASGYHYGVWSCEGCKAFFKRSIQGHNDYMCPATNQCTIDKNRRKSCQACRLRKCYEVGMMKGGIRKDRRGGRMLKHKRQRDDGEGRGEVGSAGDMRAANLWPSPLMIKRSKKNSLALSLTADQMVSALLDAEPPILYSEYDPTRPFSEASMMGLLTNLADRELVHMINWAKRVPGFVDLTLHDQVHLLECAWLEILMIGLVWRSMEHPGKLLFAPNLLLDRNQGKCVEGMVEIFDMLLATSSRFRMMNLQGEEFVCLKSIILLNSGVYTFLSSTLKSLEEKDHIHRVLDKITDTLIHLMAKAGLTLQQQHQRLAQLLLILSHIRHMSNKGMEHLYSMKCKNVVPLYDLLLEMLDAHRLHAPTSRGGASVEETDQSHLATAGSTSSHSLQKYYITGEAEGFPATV
Estrogen receptor beta (Homo sapiens), sequence (Q92731 whole entry, looked up): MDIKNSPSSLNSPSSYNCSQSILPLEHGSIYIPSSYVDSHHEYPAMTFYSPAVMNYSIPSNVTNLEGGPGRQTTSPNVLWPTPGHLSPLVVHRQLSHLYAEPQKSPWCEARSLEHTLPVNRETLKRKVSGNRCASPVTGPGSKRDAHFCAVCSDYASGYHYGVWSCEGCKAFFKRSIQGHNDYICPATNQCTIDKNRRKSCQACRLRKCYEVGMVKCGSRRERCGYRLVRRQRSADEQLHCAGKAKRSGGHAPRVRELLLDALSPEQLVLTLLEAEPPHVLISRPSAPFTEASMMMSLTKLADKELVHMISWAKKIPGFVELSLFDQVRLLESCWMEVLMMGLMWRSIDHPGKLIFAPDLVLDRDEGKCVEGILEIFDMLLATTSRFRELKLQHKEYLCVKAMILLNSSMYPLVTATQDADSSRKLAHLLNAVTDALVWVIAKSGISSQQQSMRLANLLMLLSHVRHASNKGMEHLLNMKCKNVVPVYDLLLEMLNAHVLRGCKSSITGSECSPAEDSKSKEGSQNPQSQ
Androgen receptor (Homo sapiens), sequence (P10275 whole entry, looked up): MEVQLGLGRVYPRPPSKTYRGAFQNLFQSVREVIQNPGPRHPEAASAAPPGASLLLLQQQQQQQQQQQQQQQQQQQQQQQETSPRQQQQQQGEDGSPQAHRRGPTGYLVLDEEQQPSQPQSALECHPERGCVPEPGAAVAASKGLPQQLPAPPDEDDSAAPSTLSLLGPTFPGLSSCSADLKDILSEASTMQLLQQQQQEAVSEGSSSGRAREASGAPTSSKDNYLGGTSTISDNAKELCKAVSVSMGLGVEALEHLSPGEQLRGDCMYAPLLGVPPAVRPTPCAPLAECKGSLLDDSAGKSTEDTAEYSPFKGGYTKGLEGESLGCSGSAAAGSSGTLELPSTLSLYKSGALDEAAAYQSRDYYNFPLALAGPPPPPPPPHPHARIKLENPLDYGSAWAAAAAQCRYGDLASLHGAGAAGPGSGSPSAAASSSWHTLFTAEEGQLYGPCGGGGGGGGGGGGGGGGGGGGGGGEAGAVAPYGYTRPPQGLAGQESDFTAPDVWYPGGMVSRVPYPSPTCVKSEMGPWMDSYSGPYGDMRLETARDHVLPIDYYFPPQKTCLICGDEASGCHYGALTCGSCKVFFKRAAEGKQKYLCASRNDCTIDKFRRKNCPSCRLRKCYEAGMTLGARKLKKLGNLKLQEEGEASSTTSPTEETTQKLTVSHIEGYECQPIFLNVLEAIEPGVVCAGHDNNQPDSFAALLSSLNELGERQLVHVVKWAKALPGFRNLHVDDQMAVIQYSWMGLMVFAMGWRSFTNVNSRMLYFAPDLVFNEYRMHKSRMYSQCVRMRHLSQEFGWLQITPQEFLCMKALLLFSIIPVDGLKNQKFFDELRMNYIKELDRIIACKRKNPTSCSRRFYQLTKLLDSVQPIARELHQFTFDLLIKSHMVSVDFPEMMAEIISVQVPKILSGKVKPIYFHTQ

C=CCCCCCCCC
inactive: outcome [1] | outcome [2] | outcome [3] | outcome [4] | Potency [5] | outcome [6] | outcome [7] | outcome [8] | outcome [9] | outcome [10] | outcome [11] | Potency [12] | outcome [13] | outcome [14] | outcome [15]

CC(C)Cn1cnc2c1c(=O)n(C)c(=O)n2C
inactive: outcome [1] | outcome [2] | outcome [3] | outcome [4] | Potency [5] | outcome [6] | outcome [8] | Potency [16] | outcome [9] | outcome [10] | outcome [11] | Potency [17] | outcome [15]

CN(C)CCCCl
inactive: outcome [1] | outcome [2] | outcome [3] | outcome [4] | Potency [5] | outcome [6] | outcome [7] | outcome [8] | Potency [16] | outcome [9] | outcome [11] | Potency [12] | Potency [17] | outcome [13] | outcome [14] | outcome [15]

N#Cc1ccccc1O
inactive: outcome [1] | outcome [2] | outcome [3] | outcome [4] | Potency [5] | outcome [6] | outcome [7] | outcome [8] | Potency [16] | outcome [9] | outcome [10] | outcome [11] | Potency [12] | Potency [17] | outcome [13] | outcome [14] | outcome [15]

CCCCCCCCCOC(=O)CCCCC(=O)OCCCCCCC
inactive: outcome [1] | outcome [2] | outcome [3] | outcome [4] | Potency [5] | outcome [6] | outcome [7] | outcome [8] | outcome [9] | outcome [10] | outcome [11] | Potency [12] | Potency [17] | outcome [13] | outcome [14] | outcome [15]

O=C(Cl)c1ccccc1[N+](=O)[O-]
inactive: outcome [1] | outcome [2] | outcome [3] | outcome [4] | Potency [18] | Potency [19] | outcome [6] | outcome [7] | outcome [20] | outcome [8] | outcome [9] | outcome [10] | outcome [11] | Potency [12] | Potency [17] | outcome [13] | outcome [14] | outcome [15]

C=Cc1ccc(C(C)(C)C)cc1
inactive: outcome [1] | outcome [2] | outcome [3] | outcome [4] | Potency [5] | outcome [6] | outcome [7] | outcome [8] | outcome [9] | outcome [10] | outcome [11] | Potency [12] | Potency [17] | outcome [13] | outcome [14] | outcome [15]

O=Cc1cc2ccccc2o1
inactive: outcome [1] | outcome [2] | outcome [3] | outcome [4] | Potency [5] | outcome [6] | outcome [7] | outcome [10] | Potency [12] | Potency [17] | outcome [13] | outcome [14] | outcome [15]

CC(=O)OC(C)=O
inactive: outcome [1] | outcome [2] | outcome [3] | outcome [4] | Potency [5] | outcome [6] | outcome [7] | outcome [8] | outcome [9] | outcome [10] | outcome [11] | Potency [12] | Potency [17] | outcome [13] | outcome [14] | outcome [15]

CCCCCCCCCCOC(C)=O
inactive: outcome [1] | outcome [2] | outcome [3] | outcome [4] | Potency [5] | outcome [6] | outcome [7] | outcome [8] | outcome [10] | outcome [11] | Potency [12] | Potency [17] | outcome [13] | outcome [14] | outcome [15]

CC/C(C)=N\O[Si](C)(O/N=C(\C)CC)O/N=C(\C)CC
inactive: outcome [1] | outcome [2] | outcome [3] | outcome [4] | Potency [5] | outcome [6] | outcome [7] | outcome [8] | Potency [16] | outcome [10] | Potency [12] | outcome [13] | outcome [14] | outcome [15]

O=C(CN1CCNCC1)NC1CCCCC1
inactive: outcome [1] | outcome [2] | outcome [3] | outcome [4] | Potency [5] | outcome [6] | outcome [7] | Potency [16] | outcome [9] | outcome [10] | outcome [11] | Potency [12] | Potency [17] | outcome [15]

CCOC(CN1CCN(CC(C)C(=O)c2ccccc2)CC1)c1ccccc1 (centres undefined)
inactive: activity change, negative = cytotoxicity [1] -3.08% [at 19 µM] | viability change, negative = cytotoxic [2] -6.98% [at 19 µM] | viability change, negative = cytotoxic [3] -0.0061% [at 19 µM] | activity change [4] 0.16% [at 18.9 µM] | activity change, negative = inhibition [5] -3.93% [at 19 µM] | activity change, negative = cytotoxicity [6] -6.08% [at 19 µM] | activity change, negative = cytotoxicity [7] -10.4% [at 19 µM] | activity change, negative = cytotoxicity [8] -10.1% [at 19 µM] | cAMP activity change [9] 5.14% [at 18.9 µM] | activity change, negative = inhibition [10] 0.0091% [at 19 µM] | activity change, negative = cytotoxicity [11] -9.47% [at 19 µM] | activation [12] 0.845% [at 19 µM] | activity change, negative = inhibition [17] 8.35% [at 18.9 µM] | activity change, negative = cytotoxicity [13] 27.5% [at 18.9 µM] | activity change, negative = cytotoxicity [14] 2.31% [at 19 µM] | viability change, negative = cytotoxic [15] -0.107% [at 15.8 µM]
